From PubChem BioAssay (NCATS)
Results filed as inconclusive are left out. Activity calls are given as the source filed them. Calls follow the shape of the dose curve; as a rule, active = well fitted curve in the direction sought with a large enough effect; inconclusive = small, poorly fitted or top-dose-only effect, or another doubt; inactive = no such curve, though single readings can be large; an effect the other way counts as inactive or inconclusive.

Experiments:
[1] = Quantitative High-Throughput drug screen in 47 multiple myeloma cell lines against the NCATS MIPE library collection: Delta47_JCRB cell viability assay (AID 1918925; also: nearly all actives have a fitted effect of over 45% in size)
Method in brief: (§1)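 Viability readout: CellTiter-Glo luminescence following 5 min room-temperature incubation with reagent. Prior exposure: 48 h, 37C, humidified 5% CO2, 500 cells per well.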

[2] = Quantitative High-Throughput drug screen in 47 multiple myeloma cell lines against the NCATS MIPE library collection: AMO1_DSMZ cell viability assay (AID 1918927; also: nearly all actives have a fitted effect of over 30% in size)
Method in brief: as §1

[3] = Quantitative High-Throughput drug screen in 47 multiple myeloma cell lines against the NCATS MIPE library collection: ARD_JJKsccE7 cell viability assay (AID 1918929)
Method in brief: as §1

[4] = Quantitative High-Throughput drug screen in 47 multiple myeloma cell lines against the NCATS MIPE library collection: Karpas620_DSMZ cell viability assay (AID 1918959); also: nearly all actives have a fitted effect of over 30% in size
Method in brief: (§2)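 Inhibition of cell viability is measured here. Each line was plated at 500 cells per well, treated with MIPE 4.0 drugs, kept 48 hours at 37C, then assayed for ATP content by CellTiter-Glo luminescence.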

[5] = Quantitative High-Throughput drug screen in 47 multiple myeloma cell lines against the NCATS MIPE library collection: JIM3_ECACC cell viability assay (AID 1918963; also: nearly all actives have a fitted effect of over 35% in size)
Method in brief: as §2

[6] = Quantitative High-Throughput drug screen in 47 multiple myeloma cell lines against the NCATS MIPE library collection: JIM1_ECACC cell viability assay (AID 1918964)
Method in brief: as §1

[7] = Quantitative High-Throughput drug screen in 47 multiple myeloma cell lines against the NCATS MIPE library collection: INA6_PLB cell viability assay (AID 1918965; also: nearly all actives have a fitted effect of over 55% in size)
Method in brief: (§3)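 qHTS of the MIPE 4.0 collection: 500 myeloma cells/well, 48 h drug exposure at 37C in 5% CO2, then CellTiter-Glo for 5 min at room temperature before luminescence reading.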

[8] = Quantitative High-Throughput drug screen in 47 multiple myeloma cell lines against the NCATS MIPE library collection: JJN3_DSMZ cell viability assay (AID 1918966; also: nearly all actives have a fitted effect of over 50% in size)
Method in brief: as §1

[9] = Quantitative High-Throughput drug screen in 47 multiple myeloma cell lines against the NCATS MIPE library collection: H1112_PLB cell viability assay (AID 1918967; also: nearly all actives have a fitted effect of over 30% in size)
Method in brief: as §1

[10] = Quantitative High-Throughput drug screen in 47 multiple myeloma cell lines against the NCATS MIPE library collection: KMS12PE_JCRB cell viability assay (AID 1918972); also: nearly all actives have a fitted effect of over 30% in size
Method in brief: as §3

[11] = Quantitative High-Throughput drug screen in 47 multiple myeloma cell lines against the NCATS MIPE library collection: ARP1_JJKsccF8 cell viability assay (AID 1918928; also: nearly all actives have a fitted effect of over 40% in size)
Method in brief: (§4)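 Myeloma cells at 500 per well in 1536-well format treated with MIPE 4.0 library by pin transfer for 48 h at 37C, 5% CO2. Viability from ATP luminescence (CellTiter-Glo), normalized to DMSO (100%) and media-only (0%) wells.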

[12] = Quantitative High-Throughput drug screen in 47 multiple myeloma cell lines against the NCATS MIPE library collection: Karpas417_ECACC cell viability assay (AID 1918961); conditions: Karpas417 myeloma viability, CellTiter-Glo ATP luminescence, 48 h; viability (% of DMSO): at 45.8 µM (top of the series)
Method in brief: as §3

[13] = Quantitative High-Throughput drug screen in 47 multiple myeloma cell lines against the NCATS MIPE library collection: KMS27_JCRB cell viability assay (AID 1918970); also: nearly all actives have a fitted effect of over 30% in size
Method in brief: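 ATP-based viability (CellTiter-Glo luminescence) is measured in cells treated 48 h with approved and investigational drugs at 37 °C. Controls are DMSO-only wells for full viability and media-only wells for none.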

[14] = Quantitative High-Throughput drug screen in 47 multiple myeloma cell lines against the NCATS MIPE library collection: KMS12BM_JCRB cell viability assay (AID 1918971); also: nearly all actives have a fitted effect of over 35% in size
Method in brief: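 Approved and investigational drugs from MIPE 4.0 were added by pin tool to 500 cells per well. After 48 hours at 37C, ATP-based CellTiter-Glo luminescence indicated remaining viability.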

[15] = Quantitative High-Throughput drug screen in 47 multiple myeloma cell lines against the NCATS MIPE library collection: Karpas25_ECACC cell viability assay (AID 1918968; also: nearly all actives have a fitted effect of over 35% in size)
Method in brief: as §1

[16] = Quantitative High-Throughput drug screen in 47 multiple myeloma cell lines against the NCATS MIPE library collection: KMM1_JCRB cell viability assay (AID 1918960); also: nearly all actives have a fitted effect of over 30% in size
Method in brief: as §4

[17] = Quantitative High-Throughput drug screen in 47 multiple myeloma cell lines against the NCATS MIPE library collection: KHM11_PLB cell viability assay (AID 1918962); also: nearly all actives have a fitted effect of over 35% in size
Method in brief: as §2

[18] = Quantitative High-Throughput drug screen in 47 multiple myeloma cell lines against the NCATS MIPE library collection: EJM_DSMZ cell viability assay (AID 1918926; also: nearly all actives have a fitted effect of over 30% in size)
Method in brief: as §1

[19] = Quantitative High-Throughput drug screen in 47 multiple myeloma cell lines against the NCATS MIPE library collection: KMS20_JCRB cell viability assay (AID 1918973); also: nearly all actives have a fitted effect of over 45% in size
Method in brief: as §1
Potency is read from the fitted curve at half-maximal effect.

O=C(O)c1c(Cl)c(Cl)c(Cl)c(Cl)c1-c1c2cc(I)c(=O)c(I)c-2oc2c(I)c(O)c(I)cc12
active: Potency [1] 14.8 µM | Potency [2] 13.2 µM | Potency [3] 8.33 µM | Potency [4] 14.8 µM | Potency [5] 7.43 µM | Potency [6] 2.35 µM | Potency [7] 10.5 µM | Potency [8] 5.9 µM | Potency [9] 3.32 µM | Potency [10] 10.5 µM

COc1ccc(-c2oc3c(CC=C(C)C)c(OC4O[C@H](CO)[C@@H](O)[C@H](O)[C@@H]4O)cc(O)c3c(=O)c2OC2O[C@@H](C)[C@H](O)[C@@H](O)[C@@H]2O)cc1 (some centres undefined)
active: Potency [1] 18.7 µM | Potency [2] 8.33 µM | Potency [11] 16.6 µM | Potency [3] 9.35 µM | Potency [4] 11.8 µM | Potency [12] 10.5 µM | Potency [5] 20.9 µM | Potency [7] 33.2 µM | Potency [8] 18.7 µM | Potency [9] 23.5 µM | Potency [13] 11.8 µM | Potency [14] 18.7 µM | Potency [10] 8.33 µM

COc1cc(N2CCC(N3CCN(C)CC3)CC2)ccc1Nc1ncc(Cl)c(Nc2ccccc2S(=O)(=O)C(C)C)n1
inactive: Potency [1] | Potency [15]

NC(=O)c1cccc(-c2cc(Nc3ccc(OC(F)(F)F)cc3)ncn2)c1
active: Potency [1] 18.7 µM | Potency [2] 18.7 µM | Potency [4] 26.4 µM | Potency [16] 14.8 µM | Potency [17] 14.8 µM | Potency [5] 18.7 µM | Potency [7] 14.8 µM | Potency [13] 18.7 µM | Potency [14] 23.5 µM | Potency [10] 16.6 µM

CC(C)n1cnc2c(NCCCCCCNC(=O)OC(C)(C)C)nc(NCCO)nc21
inactive: Potency [6]
active: Potency [1] 14.8 µM | Potency [18] 20.9 µM | Potency [2] 4.69 µM | Potency [16] 7.43 µM | Potency [5] 18.7 µM | Potency [7] 23.5 µM | Potency [15] 23.5 µM | Potency [14] 18.7 µM | Potency [19] 1.05 µM

O=C(Nc1cccc(Br)c1)c1cccc(S(=O)(=O)N2CCCCCC2)c1
active: Potency [1] 18.7 µM | Potency [3] 16.6 µM | Potency [4] 20.9 µM | Potency [16] 16.6 µM | Potency [6] 7.43 µM | Potency [7] 18.7 µM | Potency [15] 18.7 µM | Potency [14] 20.9 µM | Potency [10] 10.5 µM

Cc1ccc([C@@H]2O[C@H](CO)[C@@H](O)[C@H](O)[C@@H]2O)cc1Cc1ccc(-c2ccc(F)cc2)s1
active: Potency [1] 20.9 µM | Potency [2] 18.7 µM | Potency [3] 20.9 µM | Potency [16] 16.6 µM | Potency [13] 23.5 µM | Potency [10] 20.9 µM
inactive: Potency [9] | Potency [14]

COCCOc1nc(-c2ccc(Cl)c(Cl)c2)n(-c2ccc(NC(=O)CCl)cc2)n1
active: Potency [1] 9.35 µM | Potency [2] 16.6 µM | Potency [11] 23.5 µM | Potency [3] 16.6 µM | Potency [4] 16.6 µM | Potency [16] 14.8 µM | Potency [12] 16.6 µM | Potency [17] 11.8 µM | Potency [6] 14.8 µM | Potency [7] 11.8 µM | Potency [8] 23.5 µM | Potency [13] 16.6 µM | Potency [14] 16.6 µM | Potency [10] 14.8 µM

O=C1NC(=O)C(=Cc2ccc3nccnc3c2)S1
inactive: Potency [2]
active: Potency [1] 6.45 µM | Potency [4] 3.63 µM | Potency [16] 2.04 µM | Potency [5] 10.2 µM | Potency [7] 7.24 µM | Potency [8] 8.12 µM | Potency [13] 2.29 µM | Potency [14] 8.12 µM | Potency [10] 1.15 µM

CCC(=O)NC[C@H](Cc1ccc(OCCc2nc(-c3ccccc3)oc2C)cc1)NC(C)=CC(=O)c1ccc(C(F)(F)F)cc1
inactive: Potency [1] | Potency [4] | Potency [5] | Potency [9] | Potency [15] | Potency [19]
active: Potency [18] 26.4 µM | Potency [3] 1.48 µM | Potency [14] 26.4 µM | Potency [10] 7.43 µM

NC(CO)(CO)CCc1ccc(Sc2cccc(OCc3ccccc3)c2)cc1Cl
active: Potency [1] 9.35 µM | Potency [2] 20.9 µM | Potency [11] 23.5 µM | Potency [4] 16.6 µM | Potency [16] 18.7 µM | Potency [17] 7.43 µM | Potency [5] 13.2 µM | Potency [6] 16.6 µM | Potency [7] 9.35 µM | Potency [9] 16.6 µM | Potency [15] 7.43 µM | Potency [13] 11.8 µM | Potency [10] 9.35 µM

CO[C@H]1C=CO[C@@]2(C)Oc3c(C)c(O)c4c(O)c(c5c(c4c3C2=O)NC2(CCN(CC(C)C)CC2)N=5)=NC(=O)C(C)=CC=C[C@H](C)[C@H](O)[C@@H](C)[C@@H](O)[C@@H](C)[C@H](OC(C)=O)[C@H]1C
inactive: Potency [1] | Potency [16] | Potency [5] | Potency [6]
active: Potency [10] 11.8 µM

CC[C@@H]1C=C(C)C[C@H](C)C[C@H](OC)[C@H]2O[C@@](O)(C(=O)C(=O)N3CCCC[C@@H]3C(=O)O[C@H](C(C)=C[C@@H]3CC[C@H](Cl)[C@H](OC)C3)[C@H](C)[C@@H](O)CC1=O)[C@H](C)C[C@H]2OC
active: Potency [1] 16.6 µM | Potency [2] 9.35 µM | Potency [11] 13.2 µM | Potency [4] 13.2 µM | Potency [16] 8.33 µM | Potency [5] 18.7 µM | Potency [7] 5.26 µM | Potency [9] 18.7 µM | Potency [13] 8.33 µM | Potency [10] 7.43 µM

C=C1C(=O)OC(CCCCCCCC)C1C(=O)O (centres undefined)
inactive: Potency [2] | Potency [11] | Potency [3] | Potency [17] | Potency [6] | Potency [13]
active: Potency [1] 14.8 µM | viability (% of DMSO) [12] 74% | Potency [7] 18.7 µM

Cc1ccccc1C(C(=O)NC1CCCCC1)N(C(=O)Cn1ccnc1C)c1cccc(F)c1 (centres undefined)
inactive: Potency [4] | Potency [16] | Potency [5] | Potency [7] | Potency [13]
active: Potency [1] 11.8 µM | Potency [15] 18.7 µM | Potency [14] 8.33 µM | Potency [10] 2.35 µM

Clc1ccc(CCC(Cn2ccnc2)Sc2c(Cl)cccc2Cl)cc1 (centres undefined)
active: Potency [1] 23.5 µM | Potency [2] 14.8 µM | Potency [3] 13.2 µM | Potency [4] 18.7 µM | Potency [15] 16.6 µM | Potency [13] 18.7 µM | Potency [10] 14.8 µM
